{
  "source": "PubChem BioAssay (EPA / NIEHS)",
  "key": {"[1]": {"test": "ACEA_AR_agonist_AUC_viability: ACEA Biosciences xCELLigence Real-Time Cell Analysis on Androgen Receptor Agonism for Viability (AID 2283775)", "procedure,_shortened": "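Real-time impedance tracking of 22Rv1 growth, readings every 5 min for 5 h then hourly; area-under-curve viability endpoint at 80 hours, relative to DMSO. Compounds at eight concentrations, 1:4 steps, top 100 uM, n = 2.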"}, "[2]": {"test": "ACEA_AR_antagonist_AUC_viability: ACEA Biosciences xCELLigence Real-Time Cell Analysis on Androgen Receptor Antagonism for Viability (AID 2283776);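 note: 22Rv1 human prostate cancer cells growing on impedance electrode plates; hits lower the growth signal relative to DMSO meaning cytotoxicity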", "procedure,_shortened": "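Impedance read-out (RT-CES): area under growth curve at 80 h post-dose, loss of signal scored vs DMSO baseline. 22Rv1 cells; 8-pt 1:4 series, top 100 uM final, ≤0.5% DMSO; biological duplicate.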"}, "[3]": {"test": "ACEA_ER_AUC_viability: ACEA Biosciences xCELLigence Real-Time Cell Analysis on Estrogen Receptor Agonism for Viability (AID 2283782);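 note: continuous compound exposure with impedance area under curve over 80 h; hit means loss of impedance signal meaning reduced cell growth or viability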", "procedure,_shortened": "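T47D cells preconditioned in phenol red-free RPMI with charcoal-stripped FBS, then dosed with 8-point 1:4 series from 100 uM (up to 0.5% DMSO). Impedance monitored up to ~80 h; area-under-curve loss versus DMSO taken as viability.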"}, "AR (gene 367)": {"biological_target": "AR (gene 367) (UniProt P10275)", "sequence (P10275 whole entry, looked up)": "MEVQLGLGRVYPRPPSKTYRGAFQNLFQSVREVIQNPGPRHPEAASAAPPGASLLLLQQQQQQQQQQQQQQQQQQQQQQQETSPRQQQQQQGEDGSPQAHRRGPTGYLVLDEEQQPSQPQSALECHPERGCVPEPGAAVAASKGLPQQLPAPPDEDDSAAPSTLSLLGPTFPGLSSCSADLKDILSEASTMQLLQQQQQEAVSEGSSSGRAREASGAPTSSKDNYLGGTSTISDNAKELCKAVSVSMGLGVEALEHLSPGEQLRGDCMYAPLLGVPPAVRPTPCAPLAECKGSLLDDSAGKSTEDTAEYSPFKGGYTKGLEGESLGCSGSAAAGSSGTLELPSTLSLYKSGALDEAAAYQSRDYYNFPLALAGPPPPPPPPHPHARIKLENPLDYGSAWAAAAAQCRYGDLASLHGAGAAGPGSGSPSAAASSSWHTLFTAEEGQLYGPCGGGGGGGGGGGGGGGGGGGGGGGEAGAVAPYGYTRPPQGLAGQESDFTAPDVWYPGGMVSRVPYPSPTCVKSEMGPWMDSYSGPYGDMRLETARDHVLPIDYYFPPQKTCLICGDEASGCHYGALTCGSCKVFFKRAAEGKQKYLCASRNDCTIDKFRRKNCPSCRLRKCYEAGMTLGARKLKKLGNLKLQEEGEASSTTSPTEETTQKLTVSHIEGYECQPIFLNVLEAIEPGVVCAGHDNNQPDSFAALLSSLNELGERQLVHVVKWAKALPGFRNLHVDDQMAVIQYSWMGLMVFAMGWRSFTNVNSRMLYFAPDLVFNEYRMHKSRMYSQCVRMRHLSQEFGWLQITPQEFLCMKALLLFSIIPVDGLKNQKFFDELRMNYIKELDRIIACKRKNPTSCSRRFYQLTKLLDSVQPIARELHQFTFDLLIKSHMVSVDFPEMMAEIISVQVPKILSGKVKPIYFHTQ", "test": "ACEA_AR_agonist_80hr: ACEA Biosciences xCELLigence Real-Time Cell Analysis on Androgen Receptor Agonism for Proliferation (AID 2283783);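 note: hits increase impedance growth signal above DMSO baseline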", "procedure,_shortened": "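Proliferation of 22Rv1 prostate cancer cells tracked by electrical impedance, endpoint taken at 80 hours after dosing. Eight-point 1:4 dilutions from 100 uM maximum final, duplicate; testosterone and MG132 as positive controls, assay media as negative.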"}},
  "note": "Results filed as inconclusive are left out. The source holds several records for some structures; these can differ, active in one and inactive in another. Activity calls are given as the source filed them. Rule for the calls: active = hit-call score of the fitted dose curve at least 0.9, where 1 is the maximum; inconclusive = response in the unintended direction; inactive = score below 0.9.",
  "data": [
    {"smiles": "CCc1nn(C)c(C(=O)NCc2ccc(C(C)(C)C)cc2)c1Cl", "values": [
      {"measurement": "AC50", "setting": "[1]", "value": "25.3 µM (active)"},
      {"measurement": "AC50", "setting": "[2]", "value": "19.4 µM (active)"},
      {"measurement": "outcome", "setting": "[3]", "value": "inactive"}
    ]},
    {"smiles": "CC1=C(C(=O)Nc2ccccc2)SCCO1", "values": [
      {"measurement": "outcome", "setting": "[2]", "value": "inactive"},
      {"measurement": "outcome", "setting": "AR (gene 367)", "value": "inactive"}
    ]},
    {"smiles": "CCCCNC(=O)n1c(NC(=O)OC)nc2ccccc21", "values": [
      {"measurement": "AC50", "setting": "[1]", "value": "45.6 µM (active)"},
      {"measurement": "AC50", "setting": "[2]", "value": "61.6 µM (active)"},
      {"measurement": "AC50", "setting": "[3]", "value": "18.1 µM (active)"},
      {"measurement": "outcome", "setting": "AR (gene 367)", "value": "inactive"}
    ]},
    {"smiles": "N#Cc1cc(Br)c(O)c(Br)c1", "values": [
      {"measurement": "AC50", "setting": "[1]", "value": "59.6 µM (active)"},
      {"measurement": "AC50", "setting": "[2]", "value": "52.1 µM (active)"},
      {"measurement": "outcome", "setting": "AR (gene 367)", "value": "inactive"}
    ]},
    {"smiles": "C=CCC1=C(C)C(OC(=O)C2C(C=C(C)C)C2(C)C)CC1=O", "note": "(configuration not stated)", "values": [
      {"measurement": "AC50", "setting": "[1]", "value": "52.5 µM (active)"},
      {"measurement": "AC50", "setting": "[2]", "value": "52.5 µM (active)"},
      {"measurement": "AC50", "setting": "[3]", "value": "87.8 µM (active) [middle of 5 runs]"},
      {"measurement": "outcome", "setting": "[3]", "value": "inactive"}
    ]},
    {"smiles": "Cc1ccc(-c2c(Cl)nc(C#N)n2S(=O)(=O)N(C)C)cc1", "values": [
      {"measurement": "AC50", "setting": "[1]", "value": "19.2 µM (active)"},
      {"measurement": "AC50", "setting": "[2]", "value": "16.1 µM (active)"},
      {"measurement": "outcome", "setting": "AR (gene 367)", "value": "inactive"}
    ]},
    {"smiles": "CC(C)C1(C)N=C(c2nc3ccccc3cc2C(=O)O)NC1=O", "note": "(configuration not stated)", "values": [
      {"measurement": "outcome", "setting": "[2]", "value": "inactive"}
    ]},
    {"smiles": "CCOC(=O)C(Cl)Cc1cc(-n2nc(C)n(C(F)F)c2=O)c(F)cc1Cl", "note": "(configuration not stated)", "values": [
      {"measurement": "outcome", "setting": "[1]", "value": "inactive"},
      {"measurement": "outcome", "setting": "[3]", "value": "inactive"}
    ]},
    {"smiles": "Cc1cc(Cl)ccc1OCC(=O)O", "values": [
      {"measurement": "outcome", "setting": "[1]", "value": "inactive"},
      {"measurement": "outcome", "setting": "[2]", "value": "inactive"},
      {"measurement": "outcome", "setting": "AR (gene 367)", "value": "inactive"}
    ]},
    {"smiles": "CNC(=O)ON=CC(C)(C)SC", "values": [
      {"measurement": "outcome", "setting": "[2]", "value": "inactive"}
    ]},
    {"smiles": "CCON=C(CC)C1=C(O)CC(c2c(C)cc(C)cc2C)CC1=O", "note": "(configuration not stated)", "values": [
      {"measurement": "outcome", "setting": "[1]", "value": "inactive"},
      {"measurement": "outcome", "setting": "[2]", "value": "inactive"},
      {"measurement": "outcome", "setting": "[3]", "value": "inactive"}
    ]},
    {"smiles": "CC(Oc1ccc(Cl)cc1Cl)C(=O)O", "note": "(configuration not stated)", "values": [
      {"measurement": "outcome", "setting": "[1]", "value": "inactive"},
      {"measurement": "outcome", "setting": "[2]", "value": "inactive"}
    ]},
    {"smiles": "O=C(O)c1nc(Cl)ccc1Cl", "values": [
      {"measurement": "outcome", "setting": "[1]", "value": "inactive"},
      {"measurement": "outcome", "setting": "[2]", "value": "inactive"},
      {"measurement": "outcome", "setting": "[3]", "value": "inactive"}
    ]},
    {"smiles": "CCNc1nc(Cl)nc(NC(C)C)n1", "values": [
      {"measurement": "outcome", "setting": "[1]", "value": "inactive"},
      {"measurement": "outcome", "setting": "[2]", "value": "inactive"},
      {"measurement": "outcome", "setting": "[3]", "value": "inactive"}
    ]}
  ]
}
